# The supplement of paper PMC4022240
# ± gives the standard deviation.
# T1: HaloTag-ATRX ADD domain (163-292)
# T1 chain: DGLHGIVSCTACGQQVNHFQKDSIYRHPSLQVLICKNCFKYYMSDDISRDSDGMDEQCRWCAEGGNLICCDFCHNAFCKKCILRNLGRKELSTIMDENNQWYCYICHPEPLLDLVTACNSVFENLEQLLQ
# What was measured:
# Assay in all cases: peptide microarray binding signal (635 nm), min-max normalized on array (fraction of array maximum); higher = stronger binding
# Settings in all cases: peptide region: H3 5-17
# [1] = molecular target: T1, HaloTag-ATRX ADD domain (163-292)
# In short: (§1)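 Binding signal is the mean intensity of triplicate spots, min-max scaled within each library. Histone 13-mer peptide–cellulose conjugates were spotted in triplicate on nitrocellulose with a Cy3 tracer and blocked overnight at 4°C. Probing lasted 1 h at 4°C, either with biotin-labelled HaloTag reader fusions (10 nM to 1 μM) and streptavidin-Alexa Fluor 647 or with rabbit histone antibodies (1:10,000 to 1:2,000) and anti-rabbit Alexa 647. An Axon GenePix 4000B read signal at 635 nm and misprints at 532 nm.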
# [2] = molecular target: HaloTag-ING2 PHD (mouse Ing2 200-280)
# In short: as §1
# [3] = molecular target: anti-H3K4me3 antibody ab8580
# In short: as §1
# [4] = molecular target: anti-H3K9me3 antibody ab8898
# In short: as §1
# [5] = peptide modifications: H3R8cit H3K9me1, binder concentration: 1:2,000 dilution
# [6] = peptide modifications: H3R8cit H3K9me1, binder concentration: 1:10,000 dilution
# [7] = peptide modifications: H3R8me2a H3K9me3, binder concentration: 1:2,000 dilution
# [8] = peptide modifications: H3R8me2a H3K9me3, binder concentration: 1:10,000 dilution
# [9] = peptide modifications: H3R8me2a H3T11ph, binder concentration: 1:2,000 dilution
# [10] = peptide modifications: H3R8me2a H3T11ph, binder concentration: 1:10,000 dilution
# [11] = peptide modifications: H3R8me2a H3S10ph, binder concentration: 1:2,000 dilution
# [12] = peptide modifications: H3R8me2a H3S10ph, binder concentration: 1:10,000 dilution
# [13] = peptide modifications: H3R8me1 H3K9me3, binder concentration: 1:2,000 dilution
# [14] = peptide modifications: H3R8me1 H3K9me3, binder concentration: 1:10,000 dilution
# [15] = peptide modifications: H3R8cit H3T11ph, binder concentration: 1:2,000 dilution
# [16] = peptide modifications: H3R8cit H3T11ph, binder concentration: 1:10,000 dilution
# [17] = peptide modifications: H3R8me2a H3K9ac, binder concentration: 1:2,000 dilution
# [18] = peptide modifications: H3R8me2a H3K9ac, binder concentration: 1:10,000 dilution
# [19] = peptide modifications: H3R8cit H3K9me3, binder concentration: 1:2,000 dilution
# [20] = peptide modifications: H3R8cit H3K9me3, binder concentration: 1:10,000 dilution
# [21] = peptide modifications: H3R8me2a H3K9me1, binder concentration: 1:2,000 dilution
# [22] = peptide modifications: H3R8me2a H3K9me1, binder concentration: 1:10,000 dilution
# [23] = peptide modifications: H3R8me1 H3K9me2, binder concentration: 1:2,000 dilution
# [24] = peptide modifications: H3R8me1 H3K9me2, binder concentration: 1:10,000 dilution
binder,measurement,setting,value
QTARKSTGGKAPR [H3 5-17 Q T A Rcit Kme S T G G K A P R],peptide microarray binding signal,"[1]; peptide modifications: H3R8cit H3K9me1, binder concentration: 50 nM",0.00686 ± 0.00018
same,peptide microarray binding signal,"[1]; peptide modifications: H3R8cit H3K9me1, binder concentration: 500 nM",0.0113 ± 0.00044
same,peptide microarray binding signal,"[2]; peptide modifications: H3R8cit H3K9me1, binder concentration: 10 nM",0.0186 ± 0.0018
same,peptide microarray binding signal,"[2]; peptide modifications: H3R8cit H3K9me1, binder concentration: 100 nM",0.0317 ± 0.0022
same,peptide microarray binding signal,[3]; [5],0.00427 ± 0.00041
same,peptide microarray binding signal,[3]; [6],0.00394 ± 6.2e-05
same,peptide microarray binding signal,[4]; [5],0.00462 ± 0.00021
same,peptide microarray binding signal,[4]; [6],0.00311 ± 7e-05
QTARKSTGGKAPR [H3 5-17 Q T A Rme2a Kme3 S T G G K A P R],peptide microarray binding signal,"[1]; peptide modifications: H3R8me2a H3K9me3, binder concentration: 50 nM",0.00527 ± 0.0012
same,peptide microarray binding signal,"[1]; peptide modifications: H3R8me2a H3K9me3, binder concentration: 500 nM",0.0107 ± 0.0015
same,peptide microarray binding signal,"[2]; peptide modifications: H3R8me2a H3K9me3, binder concentration: 10 nM",0.0164 ± 0.0009
same,peptide microarray binding signal,"[2]; peptide modifications: H3R8me2a H3K9me3, binder concentration: 100 nM",0.019 ± 0.0012
same,peptide microarray binding signal,[3]; [7],0.0361 ± 0.011
same,peptide microarray binding signal,[3]; [8],0.0283 ± 0.011
same,peptide microarray binding signal,[4]; [7],0.208 ± 0.075
same,peptide microarray binding signal,[4]; [8],0.208 ± 0.025
QTARKSTGGKAPR [H3 5-17 Q T A Rme2a K S Tph G G K A P R],peptide microarray binding signal,"[1]; peptide modifications: H3R8me2a H3T11ph, binder concentration: 50 nM",0.00567 ± 0.00028
same,peptide microarray binding signal,"[1]; peptide modifications: H3R8me2a H3T11ph, binder concentration: 500 nM",0.008 ± 0.00083
same,peptide microarray binding signal,"[2]; peptide modifications: H3R8me2a H3T11ph, binder concentration: 10 nM",0.0111 ± 0.00069
same,peptide microarray binding signal,"[2]; peptide modifications: H3R8me2a H3T11ph, binder concentration: 100 nM",0.0171 ± 0.0015
same,peptide microarray binding signal,[3]; [9],0.00181 ± 0.00016
same,peptide microarray binding signal,[3]; [10],0.00257 ± 6e-05
same,peptide microarray binding signal,[4]; [9],0.0287 ± 0.023
same,peptide microarray binding signal,[4]; [10],0.00409 ± 0.0015
QTARKSTGGKAPR [H3 5-17 Q T A Rme2a K Sph T G G K A P R],peptide microarray binding signal,"[1]; peptide modifications: H3R8me2a H3S10ph, binder concentration: 50 nM",0.00837 ± 0.0001
same,peptide microarray binding signal,"[1]; peptide modifications: H3R8me2a H3S10ph, binder concentration: 500 nM",0.0191 ± 0.0021
same,peptide microarray binding signal,"[2]; peptide modifications: H3R8me2a H3S10ph, binder concentration: 10 nM",0.0259 ± 0.0014
same,peptide microarray binding signal,"[2]; peptide modifications: H3R8me2a H3S10ph, binder concentration: 100 nM",0.0521 ± 0.0085
same,peptide microarray binding signal,[3]; [11],0.00508 ± 0.00076
same,peptide microarray binding signal,[3]; [12],0.00525 ± 0.00042
same,peptide microarray binding signal,[4]; [11],0.00298 ± 0.00042
same,peptide microarray binding signal,[4]; [12],0.00288 ± 4.3e-05
QTARKSTGGKAPR [H3 5-17 Q T A Rme Kme3 S T G G K A P R],peptide microarray binding signal,"[1]; peptide modifications: H3R8me1 H3K9me3, binder concentration: 50 nM",0.00652 ± 0.00076
same,peptide microarray binding signal,"[1]; peptide modifications: H3R8me1 H3K9me3, binder concentration: 500 nM",0.0104 ± 0.0013
same,peptide microarray binding signal,"[2]; peptide modifications: H3R8me1 H3K9me3, binder concentration: 10 nM",0.0116 ± 0.00032
same,peptide microarray binding signal,"[2]; peptide modifications: H3R8me1 H3K9me3, binder concentration: 100 nM",0.0168 ± 0.002
same,peptide microarray binding signal,[3]; [13],0.0438 ± 0.013
same,peptide microarray binding signal,[3]; [14],0.0394 ± 0.0046
same,peptide microarray binding signal,[4]; [13],0.185 ± 0.023
same,peptide microarray binding signal,[4]; [14],0.243 ± 0.0063
QTARKSTGGKAPR [H3 5-17 Q T A Rcit K S Tph G G K A P R],peptide microarray binding signal,"[1]; peptide modifications: H3R8cit H3T11ph, binder concentration: 50 nM",0.00404 ± 0.00028
same,peptide microarray binding signal,"[1]; peptide modifications: H3R8cit H3T11ph, binder concentration: 500 nM",0.0123 ± 0.0011
same,peptide microarray binding signal,"[2]; peptide modifications: H3R8cit H3T11ph, binder concentration: 10 nM",0.0179 ± 0.0072
same,peptide microarray binding signal,"[2]; peptide modifications: H3R8cit H3T11ph, binder concentration: 100 nM",0.0242 ± 0.0054
same,peptide microarray binding signal,[3]; [15],0.00285 ± 4.3e-05
same,peptide microarray binding signal,[3]; [16],0.002511 ± 2.2e-05
same,peptide microarray binding signal,[4]; [15],0.00142 ± 0.00018
same,peptide microarray binding signal,[4]; [16],0.00115 ± 2e-05
QTARKSTGGKAPR [H3 5-17 Q T A Rme2a Kac S T G G K A P R],peptide microarray binding signal,"[1]; peptide modifications: H3R8me2a H3K9ac, binder concentration: 50 nM",0.00423 ± 6.5e-05
same,peptide microarray binding signal,"[1]; peptide modifications: H3R8me2a H3K9ac, binder concentration: 500 nM",0.003 ± 4.1e-05
same,peptide microarray binding signal,"[2]; peptide modifications: H3R8me2a H3K9ac, binder concentration: 10 nM",0.00651
same,peptide microarray binding signal,"[2]; peptide modifications: H3R8me2a H3K9ac, binder concentration: 100 nM",0.00765 ± 0.00019
same,peptide microarray binding signal,[3]; [17],0.00208 ± 6e-05
same,peptide microarray binding signal,[3]; [18],0.00217 ± 5.2e-05
same,peptide microarray binding signal,[4]; [17],0.00403 ± 0.00054
same,peptide microarray binding signal,[4]; [18],0.00427 ± 9.8e-05
QTARKSTGGKAPR [H3 5-17 Q T A Rcit Kme3 S T G G K A P R],peptide microarray binding signal,"[1]; peptide modifications: H3R8cit H3K9me3, binder concentration: 50 nM",0.0148 ± 0.00057
same,peptide microarray binding signal,"[1]; peptide modifications: H3R8cit H3K9me3, binder concentration: 500 nM",0.036 ± 0.002
same,peptide microarray binding signal,"[2]; peptide modifications: H3R8cit H3K9me3, binder concentration: 10 nM",0.0937 ± 0.0048
same,peptide microarray binding signal,"[2]; peptide modifications: H3R8cit H3K9me3, binder concentration: 100 nM",0.102 ± 0.013
same,peptide microarray binding signal,[3]; [19],0.453 ± 0.025
same,peptide microarray binding signal,[3]; [20],0.334 ± 0.09
same,peptide microarray binding signal,[4]; [19],1 ± 0.068
same,peptide microarray binding signal,[4]; [20],0.952 ± 0.059
QTARKSTGGKAPR [H3 5-17 Q T A Rme2a Kme S T G G K A P R],peptide microarray binding signal,"[1]; peptide modifications: H3R8me2a H3K9me1, binder concentration: 50 nM",0.0102 ± 0.00047
same,peptide microarray binding signal,"[1]; peptide modifications: H3R8me2a H3K9me1, binder concentration: 500 nM",0.0208 ± 0.00058
same,peptide microarray binding signal,"[2]; peptide modifications: H3R8me2a H3K9me1, binder concentration: 10 nM",0.0329 ± 0.0037
same,peptide microarray binding signal,"[2]; peptide modifications: H3R8me2a H3K9me1, binder concentration: 100 nM",0.0496 ± 0.0052
same,peptide microarray binding signal,[3]; [21],0.0224 ± 0.003
same,peptide microarray binding signal,[3]; [22],0.0247 ± 0.0017
same,peptide microarray binding signal,[4]; [21],0.0228 ± 0.0036
same,peptide microarray binding signal,[4]; [22],0.0159 ± 0.0016
QTARKSTGGKAPR [H3 5-17 Q T A Rme Kme2 S T G G K A P R],peptide microarray binding signal,"[1]; peptide modifications: H3R8me1 H3K9me2, binder concentration: 50 nM",0.00934 ± 0.00073
same,peptide microarray binding signal,"[1]; peptide modifications: H3R8me1 H3K9me2, binder concentration: 500 nM",0.0296 ± 0.00077
same,peptide microarray binding signal,"[2]; peptide modifications: H3R8me1 H3K9me2, binder concentration: 10 nM",0.0501 ± 0.013
same,peptide microarray binding signal,"[2]; peptide modifications: H3R8me1 H3K9me2, binder concentration: 100 nM",0.0426 ± 0.0023
same,peptide microarray binding signal,[3]; [23],0.0281 ± 0.0026
same,peptide microarray binding signal,[3]; [24],0.0231 ± 0.00029
same,peptide microarray binding signal,[4]; [23],0.175 ± 0.029
same,peptide microarray binding signal,[4]; [24],0.0879 ± 0.0073
